Screens as filed in PubChem BioAssay.
Most compounds without a hit are left out; they make up all but 7.9% or so of the library.
LASV entry inh – Lassa virus entry inhibition | Lassa virus pseudotype entry inhibition, cell reporter | Potency, µM (doses to about 37.9 µM), inactives show top-dose activity change, negative = inhibition, actives largely listed as inhibitors | hit rate 1.2% among 300,000; calls by dose curve; tested in HEK293 cells; also: potency is read from the fitted curve at half-maximal effect; nearly all actives have a fitted effect of over 50% in size
Marburg entry inh – inhibitors of Marburg virus binding or cell entry. Marburg virus pseudotyped entry inhibition, cell reporter. Potency, µM (top dose mostly 37.8 µM), inactives show at the top dose activity change, negative = inhibition, actives largely listed as inhibitors. hit rate 1.8% among 300,000. AID 540276; calls by dose curve; tested in HEK293 cells; also: potency is read from the fitted curve at half-maximal effect
FMDV antiviral – foot and mouth disease virus antiviral activity; FMDV antiviral cell-based qHTS; Potency, µM (highest dose often 57.9 µM), for inactives: top-dose activity change, negative = inhibition, most hits filed as inhibitors; hit rate 1.2% among 410,000; AID 1159524; calls by dose curve; tested in HEK293T cells; also: read-out not given here; potency is read from the fitted curve at half-maximal effect; nearly all actives have a fitted effect of over 45% in size
HCV inh – inhibitors of hepatitis C virus infection; Potency, µM (titrated, usually from 41.8 µM), inactives show at the top dose activity change, negative = inhibition, hits mostly inhibitors; Huh7.5.1 HCVcc-Cre infection, luciferase reporter, 44 h; hit rate 3.4% among 340,000; active = well fitted inhibition curve with a large enough effect; inconclusive = small, poorly fitted or top-dose-only effect, or another doubt; inactive = no such curve, though single readings can be large or run the other way; also: potency is read from the fitted curve at half-maximal effect
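Antiviral activity was scored by luciferase reporter output from cells infected with HCVcc-Cre (~0.5 moi) in presence of compound, 44 h infection period, cells seeded 1,000/well 4 h prior.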
HCMV inh – blocks human cytomegalovirus replication. HFF cells, HCMV-luciferase reporter, 72 h; hits give low values. activity change, negative = inhibition, % at 57.5 µM. hit rate 4.5% among 410,000. AID 1259415; in the data active = activity change below about -60%; inconclusive = no clear call, values can overlap the other calls; inactive = above about -39%
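Human foreskin fibroblasts infected with luciferase-reporter HCMV at MOI 1 PFU/cell, compounds at two doses. Luciferase measured 72 h post infection; normalized to buffer-only basal and Salinomycin (10uM) controls.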
An asterisk follows results filed as active; [ ] = remark or other dose. % is scaled to controls: 0 for no effect and ±100 for the full control effect.

What do the screens show for `CC(C)COc1nc2ccccc2nc1[C@H](C#N)C(=O)NC1CCCCC1`?
Marburg entry inh: -1.2%

Results for Cc1ccc(C(CC(=O)NCC2(c3ccccc3)CCCC2)c2ccccc2)c(O)c1 (stereo not drawn) ?
LASV entry inh: inconclusive; Marburg entry inh: inconclusive; FMDV antiviral: 7.94µM*; HCMV inh: -15.2

How did O=C(Cc1ccc(Cl)cc1)NC(=S)Nc1ccccc1N1CCOCC1 do in these assays?
LASV entry inh: -10.0%; Marburg entry inh: inconclusive; FMDV antiviral: -8.1%; HCV inh: inconclusive; HCMV inh: 6.4

Results for COc1cccc(/C=C/c2ccc3cccc(O)c3n2)c1 ?
LASV entry inh: inconclusive; Marburg entry inh: inconclusive; FMDV antiviral: -24.0%; HCV inh: inconclusive; HCMV inh: -94.5*

Results for Cc1ccc2c(=O)cc(C(=O)Nc3ccc(S(=O)(=O)Nc4onc(C)c4C)cc3)oc2c1 ?
LASV entry inh: -0.2%[46.1 µM]; Marburg entry inh: 1.6%[46.1 µM]; FMDV antiviral: 9.2%; HCV inh: 18.0%; HCMV inh: -38.3

What do the screens show for `CC(=O)C1C(N2CC2)CC2C3CC=C4CC(O)CCC4(C)C3CCC21C` (stereo not drawn)?
LASV entry inh: inconclusive; Marburg entry inh: inconclusive; FMDV antiviral: -15.7%; HCV inh: 11.2µM*; HCMV inh: -75.7*

Results for CCCCc1c(-c2ccccc2OC)ncn1CCc1ccccc1 ?
FMDV antiviral: inconclusive; HCMV inh: -32.7

How did Cc1cccc(NS(=O)(=O)c2ccc(C)c(C(=O)OCC(=O)Nc3cc(C)on3)c2)c1 do in these assays?
LASV entry inh: 4.47µM*; Marburg entry inh: inconclusive; FMDV antiviral: 24.6%; HCV inh: -24.5%; HCMV inh: -39.2

Results for C#CCCCON=C1C[C@@H](O)[C@H](O)[C@H]2[C@@H]3C(=O)N(c4ccc(F)cc4F)C(=O)[C@@H]3CC[C@H]12 ?
Marburg entry inh: -6.1%[14.2 µM]

What do the screens show for `COc1cccc(-c2nnc3n(Cc4ccc(C)cc4)c(=O)c4ccccc4n23)c1O`?
LASV entry inh: -1.8%[46.1 µM]; Marburg entry inh: 26.9%[46.1 µM]; FMDV antiviral: -22.1%; HCMV inh: -8.0

What do the screens show for `N#Cc1c(-c2ccc(F)cc2)nc2n(c1=O)CCS2`?
LASV entry inh: -5.7%; Marburg entry inh: -6.5%; FMDV antiviral: 1.4%; HCV inh: 22.4µM*; HCMV inh: -17.2

How did CN1CCN(S(=O)(=O)c2cccc(C(=O)Nc3sc4c(c3-c3nc5ccccc5[nH]3)CCCC4)c2)CC1 do in these assays?
LASV entry inh: 1.5%; Marburg entry inh: 16.4µM*; FMDV antiviral: 24.6%; HCV inh: 3.55µM*; HCMV inh: 65.5

What do the screens show for `CCCCn1c(N)c(N(CC)C(=O)c2ccncc2)c(=O)[nH]c1=O`?
FMDV antiviral: -18.7%; HCV inh: -26.1%; HCMV inh: 8.5

Results for COCCN1C(=O)NC(c2cccc(C(F)(F)F)c2)C(C(C)=O)=C1C (stereo not drawn) ?
Marburg entry inh: 11.2%[14.2 µM]

Results for CC1CCN(S(=O)(=O)c2ccc(NC(=O)Cn3nnc(-c4ccccc4)n3)cc2)CC1 ?
LASV entry inh: 0.2%; Marburg entry inh: inconclusive; FMDV antiviral: -28.5%; HCV inh: -4.7%; HCMV inh: -26.7

What do the screens show for `Cc1ccc(C2c3[nH]c4ccccc4c3CCN2C(=O)CCC2CCCC2)cc1` (stereo not drawn)?
LASV entry inh: inconclusive; FMDV antiviral: -29.1%; HCMV inh: -93.1*

How did COc1ccc(NC(=O)c2ccc(CN3CCc4ccccc4C3)cc2)cc1OC do in these assays?
FMDV antiviral: -28.7%; HCV inh: 12.6µM*; HCMV inh: -64.1*

How did Cc1oc(=O)c(NC(=O)c2ccccc2)cc1C(=O)c1ccccc1 do in these assays?
LASV entry inh: inconclusive; Marburg entry inh: 2.4%; FMDV antiviral: -21.9%; HCV inh: -19.0%; HCMV inh: 118.4

What do the screens show for `COc1ccccc1N(C)S(=O)(=O)c1ccc(C(=O)Nc2ccc(N3CCOCC3)cc2)cc1`?
LASV entry inh: inconclusive; Marburg entry inh: inconclusive; FMDV antiviral: 39.8µM*; HCV inh: 10µM*; HCMV inh: -61.7*

What do the screens show for `Cc1oc2ccc(O)c(CN(C)Cc3ccccc3)c2c1C(=O)Nc1ccccc1`?
LASV entry inh: inconclusive; Marburg entry inh: inconclusive; FMDV antiviral: -25.1%; HCMV inh: -80.9*

What do the screens show for `CCS(=O)(=O)N1CCc2cc(C(=O)Nc3ccc(OC)cc3OC)ccc21`?
LASV entry inh: 7.0%[46.1 µM]; Marburg entry inh: inconclusive; FMDV antiviral: -27.9%; HCMV inh: -4.2

What do the screens show for `O=C(CN(C1CCCCC1)S(=O)(=O)c1ccccc1)NCc1ccco1`?
LASV entry inh: -25.4%; Marburg entry inh: -0.7%; HCV inh: -5.9%; HCMV inh: 21.6

What do the screens show for `CCC1=Nc2cc(C(=O)NCc3ccco3)ccc2Sc2ccc(Cl)cc21`?
LASV entry inh: inconclusive; Marburg entry inh: inconclusive; FMDV antiviral: -14.3%; HCV inh: inconclusive; HCMV inh: -66.6*

How did Cc1cccc(NS(=O)(=O)c2ccc3c(c2)CCN3C(=O)C2CCC2)c1 do in these assays?
LASV entry inh: inconclusive; Marburg entry inh: inconclusive; FMDV antiviral: -23.4%; HCMV inh: -66.3*

Results for Nc1cc(C(F)(F)F)cc([N+](=O)[O-])c1N ?
FMDV antiviral: -11.8%; HCV inh: inconclusive; HCMV inh: 43.9

What do the screens show for `Cc1nc2ccc(NC(=O)c3ccccc3)cc2s1`?
LASV entry inh: 7.0%; Marburg entry inh: -15.2%; FMDV antiviral: 55.1%; HCV inh: 6.2%; HCMV inh: 28.6

Results for COc1cc(OC)c(NC(=O)CCn2cccn2)cc1Cl ?
LASV entry inh: -2.9%[46.1 µM]; FMDV antiviral: -5.6%; HCMV inh: -12.9

How did CC[n+]1c(C)cc2c(sc3ccccc32)c1C do in these assays?
FMDV antiviral: -9.8%; HCV inh: inconclusive; HCMV inh: -100.7*

Results for COC(=O)N[C@@H](c1ccc2ccccc2c1)C(C(C)=O)C(=O)OC (stereo partly drawn) ?
Marburg entry inh: -16.1%[14.2 µM]

How did COc1cc2c(=O)c(S(=O)(=O)c3ccc(F)cc3)cn(Cc3ccccc3C)c2cc1OC do in these assays?
LASV entry inh: -27.7%[46.1 µM]; Marburg entry inh: -0.8%[46.1 µM]; FMDV antiviral: -14.8%; HCMV inh: 4.7

How did CCN(CC)C(=O)c1cccc(NC(=O)c2cc(C3CC3)nc3c2cnn3C(C)C)c1 do in these assays?
FMDV antiviral: -22.1%; HCV inh: 7.08µM*; HCMV inh: -33.8

What do the screens show for `COc1ccc(OC(C)C(=O)N(C)Cc2nc(-c3ccc(OC)cc3)no2)cc1` (stereo not drawn)?
LASV entry inh: -24.4%; Marburg entry inh: -11.2%[46.1 µM]; FMDV antiviral: inconclusive; HCV inh: inconclusive; HCMV inh: -64.5*

How did CCN(CC(=O)Nc1ccc(NC(C)=O)cc1)C(=O)c1ccc(COc2ccc(C(C)(C)C)cc2)cc1 do in these assays?
FMDV antiviral: -23.5%; HCV inh: inconclusive; HCMV inh: -61.6*
